Screening data deposited in PubChem BioAssay by National Center for Advancing Translational Sciences (NCATS).
Hits are enriched below; roughly 6.8% of the tested compounds scored in any of these assays.
TSG101-PTAP inh: qHTS Assay for Iinhibitors of HIV-1 Budding by Blocking the Interaction of PTAP/TSG101 | Fluorescence polarization, FITC-PTAP peptide / Tsg101 binding | Potency, µM (titrated, usually from 115 µM), without a hit: at the highest dose activity change, negative = inhibition, hits mostly inhibitors | 340,000 tested, under 10 active | AID 493005, 2010; active means well fitted inhibition curve with a large enough effect in the main read-out, with a control signal flat, not every such curve was filed as active; inconclusive means small, poorly fitted or top-dose-only effect, or effect the other way, or a change in a side signal; inactive means no such curve, though single readings can be large or run the other way; further: % of control where 0% means no effect
Target sequence (Q99816 whole entry, looked up): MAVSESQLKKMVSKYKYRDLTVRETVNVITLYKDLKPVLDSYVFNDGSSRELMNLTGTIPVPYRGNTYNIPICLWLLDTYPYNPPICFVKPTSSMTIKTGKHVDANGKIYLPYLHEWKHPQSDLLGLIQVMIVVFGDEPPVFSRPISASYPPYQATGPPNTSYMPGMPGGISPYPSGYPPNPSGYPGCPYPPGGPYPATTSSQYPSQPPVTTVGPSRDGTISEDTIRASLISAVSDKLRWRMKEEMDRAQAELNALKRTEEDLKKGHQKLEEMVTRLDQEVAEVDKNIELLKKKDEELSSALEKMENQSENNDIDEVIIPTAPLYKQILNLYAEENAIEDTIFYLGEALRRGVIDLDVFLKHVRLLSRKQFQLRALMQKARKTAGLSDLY
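Fluorescence anisotropy tracks displacement of a FITC-tagged PTAP peptide (50 nM) from the Tsg101 binding domain (10 uM), following a 20 min room-temperature incubation at pH 7.5.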
KB-V1 MDR tox: qHTS assay for MDR1-selective chemotherapeutics: Primary screen using the drug-selected MDR subline cells KB-V1 | AID 1347076, 2019 | Potency, µM (doses to about 46.1 µM), usual class: cytotoxic | 3.4% of 400,000 active | KB-V1 MDR cells viability, CellTiter-Glo, 72 h; further: on the % scale 0 is the no-effect control and ±100 the full control effect; nearly all actives have a fitted effect of over 60% in size
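KB-V1, DMEM (no phenol red) + 10% FBS; cpd pin-transferred, titration series; 72 h, 37 degrees C; CellTiter-Glo, luminescence. Data normalized, curve-fit.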
SW480 rerep: A quantitative high throughput screen for small molecules that induce DNA re-replication in SW480 colon adenocarcinoma cells | 1.8% of 340,000 active | SW480 DNA re-replication, Hoechst DNA content imaging, 48 h | Potency, µM (series often up to 46.1 µM), for inactives: at the top dose re-replication activation, actives largely listed as activators; further: % of control where 0% means no effect; nearly all actives have a fitted effect of over 55% in size
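DNA re-replication was detected as more nuclei of elevated Hoechst intensity after 48 hr exposure to compound (23 nL pinned per well of 250 cells).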
PINK1 modulator: A Quantitative High throughput Screen to Identify Chemical Modulators of PINK1 Expression; PINK1 immunofluorescence, high-content cytometry, 24 h; Potency, µM (series often up to 76.6 µM), without a hit: top-dose activation (PINK1 increase), most hits filed as activators; 0.2% of 410,000 active; AID 624263, 2012; active means well fitted activation curve with a large enough effect; inconclusive means small, poorly fitted or top-dose-only effect; cell line not stated here; further: % of control where 0% means no effect; nearly all actives have a fitted effect of over 65% in size
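PINK1 protein level read as immunofluorescence by microplate cytometer in a fixed, stained stable cell line after 24 h exposure to five compound concentrations, with CCCP as control.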
KB-3-1 cytotox: qHTS assay for MDR1-selective chemotherapeutics: Primary screen using the parental adenocarcinoma cell KB-3-1; KB-3-1 viability, CellTiter-Glo ATP luminescence, 72 h; Potency, µM (series often up to 46.1 µM), usual class: cytotoxic; AID 1347075, 2019; 1.4% of 400,000 active; further: on the % scale 0 is the no-effect control and ±100 the full control effect; nearly all actives have a fitted effect of over 60% in size
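Cells are dispensed, compounds pinned in, plates held at 37 °C for 72 h, then CellTiter-Glo is added and luminescence read after 10 minutes. Cell line: parental KB-3-1 in phenol-red-free DMEM, 10% FBS.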
MCF10A rereplic: A quantitative high throughput screen for small molecules that induce DNA re-replication in MCF 10a normal breast cells; MCF 10A DNA re-replication, Hoechst nuclear intensity, 48 h; Potency, µM (top dose mostly 46.1 µM), for inactives: at the highest dose activity, positive = re-replication, usual class: activators; 2.9% of 350,000 active; AID 624296, 2012; further: % of control where 0% means no effect; nearly all actives have a fitted effect of over 50% in size
The depositor's hits bear a star; i = inactive; ? = inconclusive; . = no result given; [ ] = dose if it differs, or a comment. Unless noted, the call rests on the fitted dose curve; in most records, active means well fitted curve in the direction sought with a large enough effect; inconclusive means small, poorly fitted or top-dose-only effect, or another doubt; inactive means no such curve, though single readings can be large; an effect the other way counts as inactive or inconclusive. Potency means the concentration at half of the fitted maximal effect.

SMILES | TSG101-PTAP inh | KB-V1 MDR tox | SW480 rerep | PINK1 modulator | KB-3-1 cytotox | MCF10A rereplic
Cc1ccc(-n2c(C)c3c(C)nnc(C)c3c2C)cc1N | 1% | i | -2% | -1% | i | 0%
O=C(N/N=C/c1ccncc1)c1cc(C2CC2)nc2ccccc12 | 0% | i | -8% | 1% | i | -6%
COc1cc2nc(CN(CCO)C3CS(=O)(=O)CC3O)nc(N3CCCCC3)c2cc1OC (stereo not drawn) | . | . | . | 0% | . | .
COc1ccc2c(c1)N(C)/C(=C/c1cccc[n+]1C)S2 | 0% | i | 3% | 5µM* | 1.6µM* | -15%
COc1cccc(CN2CCN(C(=O)c3cc(-c4cccnc4)nc4ccc(C)cc34)CC2)c1 | -3% | 23µM* | 0% | 3% | i | 3%
CCc1ccccc1NC(=O)Nc1cc(F)ccc1F | -6% | i | 29µM* | 1% | i | -1%
CSc1n[nH]c(-c2sccc2OCc2ccc(C)cc2)n1 | -1% | 16µM* | -5% | 16%[38.3 µM] | i | 19%
O=C(/C=C\c1ccco1)Nc1ccc(N2CCN(C(=O)c3ccccc3)CC2)cc1 | -2% | 23µM* | 7% | 2% | i | ?
Cc1ccc(-n2nnnc2SCC(=O)NCC2(N3CCOCC3)CCCCC2)c(C)c1 | 1% | 21µM* | -4% | 0% | i | ?
COc1ccc(/C=C2\SC(=O)N=C2N)cc1OC | -2% | i | -7% | 9% | i | 1%
Cc1ccc2nc(-c3cccc(NC(=O)c4ccc5c(c4)OCCO5)c3)oc2c1 | -3% | i | -2% | 8% | ? | 18µM*
COCCN1CCN(c2cc(-c3ccccc3)nc3cc(-c4cccc(F)c4)nn23)CC1 | -2% | i | ? | -1% | i | 21µM*
Cn1c(/C=C/c2ccccc2)nc2ccccc21 | -7% | i | -2% | 1% | i | 13%
CC(=O)COc1cccc2ccc(/C=C/c3ccc(Br)s3)nc12 | -3% | i | 11% | 3% | i | 18µM*
C/C(=N\NC(=O)C(=O)Nc1cccc(Cl)c1C)c1ccncc1 | -2% | 21µM* | -5% | 4% | i | -1%
COc1ccc(C(=O)C(OC(=O)c2ccc(C)c(NC(C)=O)c2)c2ccccc2)cc1 (stereo not drawn) | -4% | i | -9% | 1% | i | -183%[0.0737 µM]
O=C(CN1C2CCCC1CC(NC(=O)C1CCCCC1)C2)Nc1ccccc1C(F)(F)F (stereo not drawn) | -2% | ? | -9% | 2% | i | 0%
COc1ccc(/C=C2\SC(=S)N(CCC(=O)NCCCn3ccnc3)C2=O)cc1 | 4% | i | -23% | 3% | i | 1%
Cc1cc(C)n(-c2nc3ccccc3c(=O)n2OCC(=O)N(C)C)n1 | -2% | i | -1% | 2% | i | -3%
O=C(NC(=S)Nc1ccc(F)c(Cl)c1)C1CC1 | 0% | i | 11% | 4% | i | 2%
O=C(Nc1cccc(C(F)(F)F)c1)c1cccnc1N1CCCC1 | -4% | i | -3% | 0% | i | -2%
Cc1cn2c(=O)cc(COc3ccc(NC(=O)c4cccc(F)c4)cc3)nc2s1 | . | i | . | 1% | i | .
O=c1[nH]c2ccccc2nc1N1CCOCC1 | -3% | i | -5% | -1% | i | -4%
O=C(CSc1ncc(-c2ccccc2)nn1)NCc1ccco1 | -8% | i | -4% | 2%[38.3 µM] | i | -3%
Cn1c(Cc2ccc3c(c2)OCO3)nnc1SCC(=O)N1CCc2ccccc2C1 | -3% | 16µM* | -2% | -2%[38.3 µM] | i | -7%
SMILES | TSG101-PTAP inh | KB-V1 MDR tox | SW480 rerep | PINK1 modulator | KB-3-1 cytotox | MCF10A rereplic
Cc1cc(C)c2nc(N3C(=O)C(O)=C(C(=O)c4ccco4)C3c3cccc(O)c3)sc2c1 (stereo not drawn) | -9% | ? | 1% | 5% | i | 21µM*
COc1ccc(-c2c(C)nn3c(N4CCCCCC4)cc(C)nc23)cc1OC | -4% | ? | 2% | ? | 18µM* | ?
Cc1[nH]c(C)c(Cl)c(=O)c1Cl | . | . | -8% | . | . | 0%
CC(C)N1CCC(=NNc2ccc(S(=O)(=O)N3CCOCC3)cc2[N+](=O)[O-])CC1 | -1% | ? | -2% | 14% | i | 6%
Clc1ccccc1-c1nc2nc3ccccc3nc2n1-c1ccc2c(c1)OCO2 | 1% | 9.2µM* | 2% | -3% | i | ?
COc1ccc(-n2c(Cn3nnc4ccccc43)nnc2SCC(=O)O)cc1 | -1% | i | -2% | -1% | i | 8%
CC1(C)c2[nH]c3ccccc3c2C[C@@H]2C(=O)N(Cc3ccc(F)cc3)C(=O)N21 | 2% | ? | 2% | 3% | ? | 18µM*
CN(C)CC(C)(O)c1ccc2c(c1)CN(Cc1cccn1-c1ncccn1)CCO2 (stereo not drawn) | . | . | . | -1% | . | .
CN(C)c1ccc(/C=N/NC(=O)C(=O)/C=C2\NC3(CCCC3)Cc3ccccc32)cc1 | 8% | 18µM* | -4% | -1% | i | 22%
Nc1c(-c2ccc3c(c2)OCCO3)oc2ccccc2c1=O | 0% | ? | 21µM* | 2% | ? | 18µM*
COc1ccc(Br)cc1CNC(=O)c1cc(=O)[nH]c2ccc(S(=O)(=O)N3CCCCC3)cc12 | . | . | . | 0% | . | .
Cc1ccc(C)c(N2CCN(C(c3ccccc3)c3nnc(-c4ccccc4F)o3)CC2)c1 (stereo not drawn) | . | i | . | 1% | i | .
CCOCCCNc1ncnc2c1[nH]c1ccccc12 | -5% | ? | 3% | 1% | ? | 4%
